# Measured values as given in PubChem BioAssay (NCI).
# About 79,000 compounds went through this panel and 15% of them were active in at least one assay; those are over-represented in the sample as a whole. Active and inactive are the calls of the source. Rule as the data show it: active = growth inhibition above about 70%; inactive = the rest.
# Assay: NCI Yeast Anticancer Drug Screen. Data for the rad50EPP+ strain (AID 151);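 also: 0% = growth of vehicle-treated control cultures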
# Conditions: S. cerevisiae rad50 mutant strain, at 33.0 µM, hits give high values
# In short: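 Growth inhibition read against vehicle controls in rad50EPP+ yeast, a strain altered in DNA damage repair, after compound exposure.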
row,SMILES,growth inhibition
1,O=Cc1ccccc1C=O,6% (inactive)
2,C1=CCN([B-](c2ccccc2)[C+]2CCCCC2)C=C1,2% (inactive)
3,CC/C(=C(\c1ccccc1)c1ccc(OCC[N+](C)(C)C)cc1)c1ccccc1,98% (active)
4,O=S(=O)(c1cccc(C(F)(F)F)c1)N1c2ccccc2-n2cccc2C1c1cccnc1 (stereo unspecified),-57% (inactive)
5,Nc1ccc2c(c1)C(=O)c1c(F)cccc1-2,86% (active)
6,CN(C)/C(=N/C(=S)Nc1ccccc1)SCc1ccccc1,1% (inactive)
7,CCN(CC)C(=S)N/N=C(\C)c1ccccc1O,45% (inactive)
8,CC(C)OC(=O)NNc1cc(Cl)ccc1Cl,72% (active)
9,CC(C)CCC[C@@H](C)[C@H]1CC[C@H]2[C@@H]3CC[C@H]4C[C@H](N)CC[C@]4(C)[C@H]3CC[C@]12C,7% (inactive)
10,O=C1c2ccccc2-c2ccc(N=Cc3ccccc3)cc21,87% (active)

# Same assay, conditions: S. cerevisiae rad50 mutant strain, at 100.0 µM, hits give high values
row,SMILES,growth inhibition
1,COc1ccc2nc3cccc([N+](=O)[O-])c3c(NCCNCCN(C)C)c2c1,3% (inactive)
2,Cc1cccc(/C=N/NC(=S)NC2CCCCC2)n1,-12% (inactive)
3,COC(=O)C(=O)c1c(-c2ccc(Cl)c(Cl)c2)[nH]c2[nH]n(-c3ccccc3)c(=O)c2c1=O,76% (active)
4,c1ccc([P+](CCN2Cc3ccccc3C2)(c2ccccc2)c2ccccc2)cc1,6% (inactive)
5,Cc1cc(C)c2[s+]snc2c1,80% (active)
6,CC(C)(Br)C(=O)/C=C/c1ccccc1,95% (active)
7,Cc1ccc(S(=O)(=O)NC(=O)C2C(=O)CC3(CCCCC3)CC2=O)cc1,-21% (inactive)
8,NC(=S)N1N=C2c3ccccc3CC[C@H]2[C@@H]1c1ccc(Cl)cc1,37% (inactive)
9,O=[N+]([O-])/C=C/c1cc2ccc3ccccc3c2[nH]1,87% (active)
10,O=C1C(=C2CCCC2)CCC1CN1CCCCC1 (stereo unspecified),94% (active)
11,OC(CC(O)(C(F)(F)F)C(F)(F)F)c1ccc(C(O)CC(O)(C(F)(F)F)C(F)(F)F)cc1 (stereo unspecified),60% (inactive)
12,COc1cc2c(cc1OC)[C@@H](Nc1ccc(C#N)cc1)C1COC(=O)[C@@H]1C2c1cc(OC)c(O)c(OC)c1 (stereo partly specified),20% (inactive)
13,O=c1cccccc1[O-].O=c1cccccc1[O-].O=c1cccccc1[O-].[Eu+3],96% (active)
14,O=C1c2ccccc2C(=O)c2sc(Nc3ccccc3Cl)nc21,98% (active)
15,NC(CCCCCCCCCCCCC(N)C(=O)c1ccccc1)C(=O)c1ccccc1 (stereo unspecified),-3% (inactive)
16,CC1=C(C)C(=O)C2=C(OCCO2)C1=O,46% (inactive)
17,c1ccc(-c2cc(C3CO3)c3ccccc3n2)cc1 (stereo unspecified),68% (inactive)
18,S=C1C(=Nc2ccccc2)N(c2ccccc2)/C(=N\c2ccccn2)N1c1ccccc1,37% (inactive)

row,SMILES,growth inhibition
1,CCC(OC(C)=O)C1CC(C(C)C)CCC1C (stereo unspecified),96% (active)
2,CC(C)=CCc1c2c(c(O)c3c(=O)c(-c4ccc(O)c(O)c4)coc13)C=CC(C)(C)O2,-31% (inactive)
3,O=C(NC(N1CCN(c2cc3c(cc2F)c(=O)c(C(=O)O)cn3C2CC2)CC1)(C(F)(F)F)C(F)(F)F)c1ccccc1,40% (inactive)
4,Fc1cc(F)c(F)c(S)c1F,98% (active)
5,COc1ccc2cc3c4cc5c(cc4cc[n+]3cc2c1OC)OCO5,88% (active)
6,CCCCCCCCNCCCCCCCC,99% (active)
7,Nc1cc(Cl)ccc1Nc1ccccc1,69% (inactive)
8,O=C(/C(=C/c1ccc(O)cc1)c1ccccc1)c1ccccc1,9% (inactive)
9,O=Cc1ccccc1C=O,34% (inactive)
10,C1=CCN([B-](c2ccccc2)[C+]2CCCCC2)C=C1,22% (inactive)
11,CC/C(=C(\c1ccccc1)c1ccc(OCC[N+](C)(C)C)cc1)c1ccccc1,99% (active)
12,O=S(=O)(c1cccc(C(F)(F)F)c1)N1c2ccccc2-n2cccc2C1c1cccnc1 (stereo unspecified),-46% (inactive)
13,Nc1ccc2c(c1)C(=O)c1c(F)cccc1-2,97% (active)
14,CN(C)/C(=N/C(=S)Nc1ccccc1)SCc1ccccc1,13% (inactive)
15,CCN(CC)C(=S)N/N=C(\C)c1ccccc1O,83% (active)
16,CC(C)OC(=O)NNc1cc(Cl)ccc1Cl,88% (active)
17,CC(C)CCC[C@@H](C)[C@H]1CC[C@H]2[C@@H]3CC[C@H]4C[C@H](N)CC[C@]4(C)[C@H]3CC[C@]12C,7% (inactive)
18,O=C1c2ccccc2-c2ccc(N=Cc3ccccc3)cc21,97% (active)
